Measured values published in publication PMC5540273 (PLoS ONE, 2017).

How the values were obtained:
Settings in all cases: concentration: 1 μM, replicates: in singlicate; n = 1
PRKCD = system: PRKCD
PRKCE = system: PRKCE
PRKCH = system: PRKCH
PRKCI = system: PRKCI
PRKCQ = system: PRKCQ
PRKD1 = system: PRKD1
PRKD2 = system: PRKD2
PRKD3 = system: PRKD3
PRKG1 = system: PRKG1
PRKG2 = system: PRKG2
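Further: KINOMEscan kinase panel screen.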

| SMILES | %Inh (PRKCD) [%] | %Inh (PRKCE) [%] | %Inh (PRKCH) [%] | %Inh (PRKCI) [%] | %Inh (PRKCQ) [%] | %Inh (PRKD1) [%] | %Inh (PRKD2) [%] | %Inh (PRKD3) [%] | %Inh (PRKG1) [%] | %Inh (PRKG2) [%] |
| --- | --- | --- | --- | --- | --- | --- | --- | --- | --- | --- |
| FC(F)(F)c1ccc(-c2nn3ncccc3c2-c2ccnc(Nc3cccc(C(F)(F)F)c3)n2)cc1 [GW828205] | 16 | 0 | 0 | 30 | 0 | 7 | 6 | 0 | 5 | 16 |
| Clc1cccc(-c2nc(Nc3ccncc3)c3ccccc3n2)c1 [GW873004] | 24 | 16 | 50 | 17 | 0 | 47 | 45 | 44 | 16 | 7 |
| Cc1ccc(C)c(NC(=O)NCCNc2ccnc(Nc3ccc(F)cc3)n2)c1 [GSK1379878] | 0 | 0 | 0 | 0 | 0 | 1 | 0 | 0 | 0 | 0 |
| COc1ccc(NC(=O)Nc2ccc(C)c(-c3ccc(C(=O)Nc4ccncc4)cc3)c2)cc1 [GSK1398475] | 0 | 3 | 0 | 0 | 0 | 0 | 11 | 5 | 0 | 0 |
| CN1CCC(n2cnc(-c3ccc(F)cc3)c2-c2ccnc(NC3CCNCC3)n2)CC1 [SB-229482] | 1 | 27 | 0 | 0 | 13 | 0 | 0 | 0 | 0 | 17 |
| O=C(Nc1ccccc1F)NC1CCN(c2ccnc(Nc3ccc(F)cc3)n2)C1 (stereo not shown) [GSK1379722] | 0 | 13 | 30 | 10 | 23 | 0 | 0 | 0 | 0 | 0 |
| COC(=O)c1c(-c2ccccc2)c2cc(Cl)ccc2c(=O)n1Cc1ccc(S(C)(=O)=O)cc1 | 0 | 0 | 0 | 8 | 19 | 33 | 0 | 0 | 0 | 12 |
| Cn1ccc2ncnc(Oc3ccc(NC(=O)Nc4cccnc4)c(Cl)c3)c21 | 13 | 0 | 6 | 0 | 28 | 0 | 8 | 0 | 0 | 0 |
| O=C(NCCCN1CCCC1=O)c1cnc(NCc2cc(Cl)ccc2Cl)nc1NC1CCNCC1 | 13 | 40 | 0 | 0 | 0 | 3 | 0 | 29 | 0 | 0 |
| Cc1cc(N2CCC(NS(=O)(=O)c3ccc(F)cc3)CC2)nc(Nc2cccc(C#N)c2)n1.O=C(O)C(F)(F)F [GSK1653537] | 3 | 0 | 27 | 12 | 19 | 35 | 31 | 43 | 3 | 0 |
| Oc1ccc2ncnc(Nc3ccc(OCc4ccccc4)cc3)c2c1 [GI262866] | 0 | 0 | 6 | 27 | 15 | 0 | 0 | 30 | 0 | 0 |
| O=C(CCO)NCCn1ccc2ncnc(Nc3ccc(Oc4cccc(C(F)(F)F)c4)c(Cl)c3)c21 | 0 | 6 | 0 | 0 | 0 | 0 | 5 | 0 | 13 | 0 |
| CCn1c(-c2ccncc2)nc2cnccc21 [SB-735216] | 0 | 37 | 12 | 46 | 8 | 0 | 4 | 0 | 2 | 8 |
| Cc1ccc(NC(=O)c2cccc(C#N)c2)cc1-c1ccc(C(=O)Nc2ccncc2)cc1 [GSK1398463] | 7 | 5 | 27 | 0 | 0 | 0 | 12 | 31 | 2 | 0 |
| Cl.Cl.c1ccc(-c2cc3ccncc3cc2OC2CCNCC2)cc1 [GSK1122999] | 33 | 82 | 86 | 21 | 21 | 15 | 7 | 0 | 0 | 0 |
| CC(C)N1CCC(n2cnc(-c3ccc(F)cc3)c2-c2ccnc(N)n2)CC1 [SB-223132] | 9 | 0 | 0 | 29 | 0 | 18 | 0 | 0 | 2 | 2 |
| Cl.Fc1ccccc1COc1ccc(Nc2ncnc3ccc(-c4nnc(C(F)(F)F)o4)cc23)cc1Cl [GW424170] | 0 | 0 | 2 | 15 | 0 | 0 | 0 | 0 | 0 | 4 |

| SMILES | %Inh (PRKCD) [%] | %Inh (PRKCE) [%] | %Inh (PRKCH) [%] | %Inh (PRKCI) [%] | %Inh (PRKCQ) [%] | %Inh (PRKD1) [%] | %Inh (PRKD2) [%] | %Inh (PRKD3) [%] | %Inh (PRKG1) [%] | %Inh (PRKG2) [%] |
| --- | --- | --- | --- | --- | --- | --- | --- | --- | --- | --- |
| COc1ccc(NC(=O)c2ccc(-c3cc(-c4nnc(C)o4)ccc3C)cc2)cc1 [GW595885] | 0 | 4 | 8 | 0 | 9 | 2 | 0 | 0 | 4 | 0 |
| c1ccc(-c2ccc3c(-c4ccnc(Nc5ccc6c(c5)OCCO6)n4)cnn3n2)cc1 [GW818941] | 1 | 0 | 9 | 9 | 37 | 0 | 18 | 16 | 42 | 0 |
| COc1ccc(Nc2nccc(N3CCC(NC(=O)Nc4ccc5c(c4)OCO5)C3)n2)cc1 (stereo not shown) [GSK1379745] | 8 | 10 | 12 | 25 | 2 | 1 | 0 | 25 | 20 | 0 |
| CCc1nc(-c2cccc(N(C)S(=O)(=O)c3ccccc3)c2)c(-c2ccnc(Nc3ccc(N4CCN(C(C)=O)CC4)nc3)n2)s1 [GSK1645895] | 0 | 0 | 0 | 0 | 15 | 3 | 12 | 9 | 0 | 0 |
| Clc1ccc(-c2cc(-c3c[nH]nc3-c3ccccn3)ccn2)cc1 [GW681251] | 0 | 26 | 4 | 0 | 0 | 56 | 31 | 25 | 0 | 10 |
| Nc1n[nH]c2nnc(-c3ccccc3)cc12 [SB-517389] | 0 | 9 | 23 | 18 | 0 | 0 | 0 | 0 | 0 | 0 |
| CS(=O)(=O)CCNCc1nc(-c2ccc3ncnc(Nc4ccc(OCc5cccc(F)c5)c(Cl)c4)c3c2)cs1.Cl [GW583340] | 0 | 0 | 0 | 13 | 0 | 0 | 2 | 3 | 0 | 0 |
| Cl.c1ccc(Cn2ncc3cc(Nc4ncnc5ccccc45)ccc32)cc1 [GW273749] | 0 | 0 | 0 | 0 | 0 | 0 | 2 | 22 | 5 | 0 |
| Nc1nc(-c2ccccn2)c(-c2ccnc3ccccc23)s1 [GW548057] | 0 | 26 | 9 | 26 | 3 | 36 | 25 | 15 | 17 | 9 |
| O=C(Nc1ccccc1)Nc1ccc(Oc2ccc3nccn3n2)cc1 | 10 | 0 | 0 | 19 | 0 | 24 | 6 | 0 | 13 | 0 |
| O=C(Nc1n[nH]c2nc(-c3ccco3)c(Br)cc12)c1ccc(CN2CCCC2)cc1.O=C(O)[C@H](O)[C@@H](O)C(=O)O [SB-742352] | 0 | 2 | 17 | 0 | 0 | 0 | 30 | 0 | 0 | 0 |
| CS(=O)(=O)CCNCc1ccc(-c2ccc3ncnc(Nc4ccc(OCc5ccccc5)c(Cl)c4)c3c2)o1.Cl [GW574783] | 0 | 10 | 27 | 13 | 20 | 4 | 12 | 0 | 0 | 0 |
| Fc1cccc(COc2ccc(Nc3ncnc4cc[nH]c34)cc2Cl)c1 | 14 | 0 | 0 | 12 | 10 | 0 | 25 | 0 | 2 | 13 |
| O=c1cc(N2CCOCC2)nc2n(Cc3cccc(Cl)c3)ccn12 [GSK2296823] | 0 | 8 | 0 | 22 | 0 | 0 | 0 | 15 | 0 | 0 |
| Cc1ccc(O)cc1Nc1cc(C(F)(F)F)nc2ccc(-c3ccncc3)cc12 [GW630823] | 0 | 0 | 0 | 0 | 0 | 3 | 0 | 29 | 7 | 0 |
| Cn1cc(-c2ccc3c(c2)CCN3C(=O)Cc2cccc(C(F)(F)F)c2)c2c(N)ncnc21 [GSK2606414] | 1 | 0 | 23 | 15 | 0 | 0 | 0 | 42 | 19 | 0 |
| Cc1cccc(-c2nc(Nc3ccc4[nH]nnc4c3)c3ccccc3n2)n1 [GW867587] | 0 | 7 | 0 | 0 | 0 | 94.2 | 98.1 | 66 | 0 | 0 |
